These results are taken from the supplement of paper PMC6555819.

The assay deals with LXRa homodimer (NR concentration 270 nM). In words: PBM binding z-score (relative to random genomic background probes); higher = stronger binding; sequences stand for … in GC…GCGATTGACAGCGTAGAATGAAGG
In outline:
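Ligand-free nuclear receptor dimers were applied to custom Agilent 4×180K protein-binding microarrays whose double-stranded probes carried direct-repeat seeds, single-nucleotide variants, half-site ablations and random human genomic background sequences in 34-nt variable regions. Incubation lasted 1 h. Binding z-scores were computed against the random background probes from regression-normalized fluorescence.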
Regarding AGTCAAAGTTCATCCAGGTAACGTAAGATATGCT, the PBM binding z-score amounted to 5.22. CTCGAAAGGTCGGTTGAGGTGAGTAGACGGATAA: the PBM binding z-score came out at 0.0366.

On to CCTTACGGGTCACGAGGTTATAGGACGACGAGCG, for which the PBM binding z-score was determined as 0.193. The same measure for ATCGAAAGGTCGACGAGGTGACTATACACCGTTT: 0.283. Sequence AGAATGAGGTTACGAAAGATCAGGGAAACGCTTG returned a PBM binding z-score of -0.188. Under TCTGCTAGGTTAACGATGGTCAGCTAATCTGCTA stands -0.894; under ATCGAAAGGTCGACGAGGTGAGTATTCACCGTTT, -0.275; under ATATGTAGGTAAGCTGGGGTCATTCAGACTAGGC, 1.73. The same measure for CATACAGGGTCAGCTAGCCCAGAGTAGGGACGGC: -0.244; for ATCGAAAGATCGAGGTGAGTATAGAGAAAGGGAA: -0.321.

In the case of TCTATTAGTTAAAGGGCAACCGACGAGTCCGTTT, the PBM binding z-score came to 0.826. Under CCTATTATTTGACCATAAGGGCAACCGAAGCTCG stands 1.8; under AATACACGGTCATCGTAGGCCAGAGTACGCACAG, 2.68; under CGTCCAAGGGCAAAGGTCAGTGAAGAGATGACGG, 0.705.

The sequence CCTTACGGGTCACAAGGTTATAGCACGACGAGCG returned a PBM binding z-score of 0.422. GCGACTGGGGCATCAGCAGGTTCCCATAACTTAA registered a PBM binding z-score of -0.648.

AGAACGAGGGCACGCTGAGTTTATAGCAGAGTAG registered a PBM binding z-score of -0.437. Consider GATACAGGGTCAAGGCCAGATTACGCGTATTGAT, for which the PBM binding z-score stood at 0.129. ATACCAAGGTGAACGTGAGGTCGTTGATACTAAC returned a PBM binding z-score of 1.29. The same measure for CCTGCTAGGTCTTGGTCAGCTAATCTACAGTATG: -0.451; for GCTTGTAGATCAAGGTTACGAAAGACTAAGCTAA: -0.347.

CCTGCTAGGTCATGGTCAGCTACTCTACAGTATG came in with a PBM binding z-score of 0.256.
